Measurements: PubChem BioAssay AID1159580 (chemical genetic matrix, 2015)
The whole screen tested about 5,500 compounds, of which about 2,000 (36%) were called active. Not shown: some 18% with an inconclusive outcome. Cut-off read from the data, not from the text of the source: active = normalized growth mostly below about 0.91 (no sharp cut-off); inconclusive = no clear call, values can overlap the other calls; inactive = mostly above about 0.92. Some of the results follow.

Test: chemical genetic growth profiling, strain panel (AID 1159580);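 note: tested at 20 µM; growth read once vehicle control cultures reached saturation at 30 °C; 1 = growth at the plate median or of vehicle wells; lower values mean less growth of the strain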
Details: growth OD

Measured: normalized growth

CCn1cc(C(=O)O)c(=O)c2cc(F)c(N3CCNCC3)cc21
inactive: S. cerevisiae deletion strains, locus YJR043C, strain POL32, hits give low values 0.99 | S. cerevisiae deletion strains, locus YJR066W, strain TOR1, hits give low values 0.954 | S. cerevisiae deletion strains, locus YKL009W, strain mrt4, hits give low values 0.994 | S. cerevisiae deletion strains, locus YKL068W, hits give low values 1.01 | S. cerevisiae deletion strains, locus YKL085W, strain MDH1 (second series), hits give low values 1 | S. cerevisiae deletion strains, locus YKL085W, strain MDH1, hits give low values 1 | S. cerevisiae deletion strains, locus YKL160W, strain elf1, hits give low values 1.02 | S. cerevisiae deletion strains, locus YKL190W, strain CNB1, hits give low values 1.01 | S. cerevisiae deletion strains, locus YKR001C, strain vps1, hits give low values 0.985 | S. cerevisiae deletion strains, locus YKR026C, strain gcn3, hits give low values 0.978 | S. cerevisiae deletion strains, locus YKR091W, strain srl3, hits give low values 0.992 | S. cerevisiae deletion strains, locus YLL001W, strain dnm1, hits give low values 0.998 | S. cerevisiae deletion strains, locus YLL026W, hits give low values 0.992 | S. cerevisiae deletion strains, locus YLL041C, strain sdh2, hits give low values 0.981 | S. cerevisiae deletion strains, locus YLR027C, strain aat2, hits give low values 0.988 | S. cerevisiae deletion strains, locus YLR039C, strain RIC1, hits give low values 0.92 | S. cerevisiae deletion strains, locus YLR058C, strain SHM2, hits give low values 1.01 | S. cerevisiae deletion strains, locus YLR102C, strain apc9, hits give low values 1 | S. cerevisiae deletion strains, locus YLR113W, strain HOG1, hits give low values 1.02 | S. cerevisiae deletion strains, locus YLR221C, strain rsa3, hits give low values 1.01 | S. cerevisiae deletion strains, locus YLR258W, strain gsy2, hits give low values 0.988 | S. cerevisiae deletion strains, locus YLR262C, strain YPT6 (second series), hits give low values 0.97 | S. cerevisiae deletion strains, locus YLR262C, strain YPT6, hits give low values 0.92 | S. cerevisiae deletion strains, locus YLR268W, strain sec22, hits give low values 0.96 | S. cerevisiae deletion strains, locus YLR320W, strain mms22, hits give low values 0.998 | S. cerevisiae deletion strains, locus YLR330W, strain CHS5, hits give low values 1 | S. cerevisiae deletion strains, locus YLR342W, strain FKS1 (second series), hits give low values 0.927 | S. cerevisiae deletion strains, locus YLR342W, strain FKS1, hits give low values 0.991 | S. cerevisiae deletion strains, locus YLR357W, strain rsc2, hits give low values 0.95 | S. cerevisiae deletion strains, locus YLR370C, strain arc18, hits give low values 0.982 | S. cerevisiae deletion strains, locus YLR371W, strain rom2, hits give low values 1.01 | S. cerevisiae deletion strains, locus YLR384C, strain iki3, hits give low values 0.983 | S. cerevisiae deletion strains, locus YLR418C, strain cdc73, hits give low values 0.924 | S. cerevisiae deletion strains, locus YML016C, strain PPZ1, hits give low values 1 | S. cerevisiae deletion strains, locus YML032C, strain rad52, hits give low values 0.987 | S. cerevisiae deletion strains, locus YML120C, strain ndi1, hits give low values 0.976 | S. cerevisiae deletion strains, locus YML124C, strain tub3, hits give low values 1 | S. cerevisiae deletion strains, locus YMR058W, strain fet3, hits give low values 0.986 | S. cerevisiae deletion strains, locus YMR078C, strain ctf18, hits give low values 1.01 | S. cerevisiae deletion strains, locus YMR125W, strain sto1, hits give low values 0.965 | S. cerevisiae deletion strains, locus YMR129W, hits give low values 0.969 | S. cerevisiae deletion strains, locus YMR205C, strain PFK2, hits give low values 1.01 | S. cerevisiae deletion strains, locus YMR223W, strain ubp8, hits give low values 0.989 | S. cerevisiae deletion strains, locus YMR231W, strain pep5, hits give low values 0.987 | S. cerevisiae deletion strains, locus YMR263W, strain SAP30, hits give low values 0.998 | S. cerevisiae deletion strains, locus YMR307W, strain GAS1, hits give low values 0.899 | S. cerevisiae deletion strains, locus YNL067W, strain RPL9B, hits give low values 1.01 | S. cerevisiae deletion strains, locus YNL071W, strain lat1, hits give low values 0.962 | S. cerevisiae deletion strains, locus YNL128W, strain TEP1, hits give low values 1.03 | S. cerevisiae deletion strains, locus YNL183C, strain NPR1, hits give low values 0.962 | S. cerevisiae deletion strains, locus YNL209W, strain ssb2, hits give low values 0.986 | S. cerevisiae deletion strains, locus YNL233W, strain BNI4, hits give low values 0.998 | S. cerevisiae deletion strains, locus YNL248C, strain rpa49, hits give low values 0.992 | S. cerevisiae deletion strains, locus YNL250W, strain rad50, hits give low values 0.985 | S. cerevisiae deletion strains, locus YNL271C, strain bni1, hits give low values 0.986 | S. cerevisiae deletion strains, locus YNL298W, strain CLA4, hits give low values 0.99 | S. cerevisiae deletion strains, locus YNL307C, strain MCK1, hits give low values 0.997 | S. cerevisiae deletion strains, locus YNL322C, strain KRE1 (second series), hits give low values 0.981 | S. cerevisiae deletion strains, locus YNR049C, strain mso1, hits give low values 0.985 | S. cerevisiae deletion strains, locus YNR052C, strain pop2, hits give low values 0.998 | S. cerevisiae deletion strains, locus YOL006C, strain TOP1, hits give low values 0.965 | S. cerevisiae deletion strains, locus YOL012C, strain htz1 0.792 | S. cerevisiae deletion strains, locus YOL147C, strain pex11, hits give low values 0.999 | S. cerevisiae deletion strains, locus YOR001W, strain rrp6, hits give low values 0.94 | S. cerevisiae deletion strains, locus YOR061W, strain CKA2, hits give low values 1 | S. cerevisiae deletion strains, locus YOR069W, strain VPS5, hits give low values 1.01 | S. cerevisiae deletion strains, locus YOR070C, strain gyp1, hits give low values 0.979 | S. cerevisiae deletion strains, locus YOR080W, strain dia2, hits give low values 0.974 | S. cerevisiae deletion strains, locus YOR083W, strain WHI5, hits give low values 1.04 | S. cerevisiae deletion strains, locus YOR106W, strain vam3, hits give low values 1 | S. cerevisiae deletion strains, locus YOR136W, strain idh2, hits give low values 1.01 | S. cerevisiae deletion strains, locus YOR144C, strain elg1, hits give low values 0.998 | S. cerevisiae deletion strains, locus YOR184W, strain ser1, hits give low values 1.01 | S. cerevisiae deletion strains, locus YOR231W, strain MKK1, hits give low values 0.988 | S. cerevisiae deletion strains, locus YOR265W, strain rbl2, hits give low values 0.983 | S. cerevisiae deletion strains, locus YOR270C, strain vph1, hits give low values 0.956 | S. cerevisiae deletion strains, locus YOR290C, strain snf2, hits give low values 0.974 | S. cerevisiae deletion strains, locus YOR316C, strain cot1, hits give low values 1.01 | S. cerevisiae deletion strains, locus YPL051W, strain arl3, hits give low values 0.994 | S. cerevisiae deletion strains, locus YPL055C, strain LGE1, hits give low values 0.991 | S. cerevisiae deletion strains, locus YPL078C, strain atp4, hits give low values 0.979 | S. cerevisiae deletion strains, locus YPL106C, strain sse1, hits give low values 0.972 | S. cerevisiae deletion strains, locus YPL240C, strain hsp82, hits give low values 0.983 | S. cerevisiae deletion strains, locus YPL256C, strain CLN2, hits give low values 0.944 | S. cerevisiae deletion strains, locus YPR119W, strain clb2, hits give low values 1 | S. cerevisiae deletion strains, locus YPR141C, strain kar3, hits give low values 1 | S. cerevisiae deletion strains, locus YPR163C, strain tif3, hits give low values 1 | S. cerevisiae deletion strains, locus YPR167C, strain met16, hits give low values 1.01 | S. cerevisiae deletion strains, strain wtn01, hits give low values 0.998 | S. cerevisiae strains, strain wild type, hits give low values 1.01
